From PubChem BioAssay (Tox21) come the findings set out here.

Records with an inconclusive call do not appear. Entries that show only a call come without a potency. Values without a mark were called inactive. The source made the active and inactive calls. Unless noted, the call rests on the fitted dose curve; in most records, active means well fitted curve in the direction sought with a large enough effect in the repeat runs; inconclusive means weak or mixed curves; inactive means no such curve, though single readings can be large; an effect the other way counts as inactive or inconclusive.

Assay [1] in a line: qHTS assay to identify small molecule agonists of the RXR signaling pathway - cell viability counter screen (AID 1159529). Further: nearly all actives have a fitted effect of over 50% in size. Further: potency means the concentration at half of the fitted maximal effect. On activity change, negative = cytotoxicity: series mostly up to about 77 µM. The procedure, abridged:
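CellTiter-Glo luminescence gave viability in the wells also read for beta-lactamase. Cells (RXR-alpha-UAS-bla HEK 293T, 2% charcoal-stripped FBS medium) had 5 hr plating, then 16 hr compound exposure at 37 C; tetraoctyl ammonium bromide served as positive control.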
In general terms: Quantitative high-throughput screening tests each substance at several concentrations.

Assay [2] can be described thus: qHTS assay to identify small molecule antagonists of the retinoid acid receptor (RAR) signaling pathway - cell viability counter screen (AID 1159551). Further: nearly all actives have a fitted effect of over 35% in size. The procedure, abridged: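 Following overnight attachment, C3RL4 reporter cells received DMSO-dissolved compounds and then retinol (1 uM final). Six hours later at 37 C, ATP content was measured by CellTiter-Glo luminescence.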

The nature of assay [3]: qHTS assay to identify small molecule antagonists of the retinoic acid receptor (RAR) signaling pathway (AID 1159552; further: nearly all actives have a fitted effect of over 50% in size). The procedure, abridged: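 Luminescent RARE reporter read-out in C3RL4 cells: 6 hr co-treatment at 37 C of test compounds with retinol at 1 uM final. Cells plated overnight beforehand; luciferase reagent incubated 30 min at room temperature before reading.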

Assay [4] in a line: qHTS assay to identify small molecule agonists of the retinoic acid receptor (RAR) signaling pathway (AID 1159553). Further: potency means the concentration at half of the fitted maximal effect. The procedure, abridged: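 Cell line C3RL4, RARE luciferase reporter. Treatment: compounds in DMSO, 6 hr, 37 C, 5% CO2, after overnight plating. Detection: luminescence, 30 min RT after reagent.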
A short description of assay [5]: qHTS assay to identify small molecule antagonists of the estrogen related receptor (ERR) signaling pathway - cell viability counter screen (AID 1224818).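 Further: series mostly up to about 46 µM; viability measured after 17.5 h of compound exposure.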 An outline of the steps:
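Here, ERR cells are plated at 2,000 cells per well, allowed 6 h to attach, and treated with compounds in DMSO for 17.5 h at 37 C. CellTiter-Fluor is then added and fluorescence read after 30 min.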

The nature of assay [6]: qHTS assay to identify small molecule antagonists of the estrogen related receptor signaling pathway with the pleiotropic PPARgamma coactivator (PGC) cell viability counter screen (AID 1224822;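 further: series mostly up to about 46 µM; viability read after 17.5 h compound exposure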). An outline of the steps:
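qHTS format, DMSO compound stocks pin-transferred onto PGC/ERR cells 6 h after plating; 17.5 h exposure at 37 C, then CellTiter-Fluor fluorescence.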

Assay [7] can be described thus: qHTS assay to identify small molecule antagonists of the estrogen related receptor (ERR) signaling pathway (AID 1224819;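 further: luminescence from an ERR-driven luciferase reporter measured with One-Glo reagent; series mostly up to about 46 µM; nearly all actives have a fitted effect of over 50% in size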). The procedure, abridged:
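LOPAC library screened for antagonism as reduced One-Glo luminescence in ERR reporter cells (2,000/well). Compounds were added after 6 h pre-incubation and left 18 h at 37C; reading followed a 30 min room-temperature reagent step.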

Assay [8] is described as follows: qHTS assay to identify small molecule agonists of the estrogen related receptor (ERR) signaling pathway (AID 1224820). The procedure, abridged: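 Cells: ERR line from NTP, 2,000/well. Pre-incubation 6 h, 37 C/5% CO2. Compound (DMSO) pin transfer, 18 h 37 C. One-Glo, 30 min RT, luminescence.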
Assay [9] relates to estrogen-related receptor alpha (ERRalpha) with PGC-1alpha coactivator, human. The assay is described as follows: qHTS assay to identify small molecule antagonists of the estrogen related receptor signaling pathway with the pleiotropic PPARgamma coactivator (PGC) (AID 1224821; calls by dose curve;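 further: series mostly up to about 46 µM; lower luminescence signal means antagonism of PGC/ERR signalling; nearly all actives have a fitted effect of over 50% in size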). The procedure, abridged: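 Luminescent read-out (One-Glo, 30 min at room temperature) following 18 h treatment of PGC/ERR cells at 37 C with compounds delivered in DMSO. Cells had settled 6 h at 37 C/5% CO2 before dosing.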

In the case of `CCC[Si](OC)(OC)OC`, the Potency result in assay [1] and in [4] was “inactive” each time. For the same compound, the compound was classed as inactive in assay [2] and in assay [3].
As for `CCOc1ccc2c(c1)C(C)CC(C)(C)N2` (stereo unspecified), the Potency result in assay [1] is “inactive”. Further, the compound was classed as inactive in assay [2] and in [3]. Further, the Potency in assay [4] was 54.5 µM (active).
As to `C[C@H](N)C(=O)N[C@@H](C)C(=O)NC1[C@H]2CN(c3nc4c(cc3F)c(=O)c(C(=O)O)cn4-c3ccc(F)cc3F)C[C@@H]12` (stereo partly specified), in [1], the Potency entry was “inactive”. Moreover, the result in assay [2] and in assay [3] was inactive.
`CCOc1ccccc1O`: the Potency result in assay [1] and in assay [4] was “inactive” in each case. Further, the compound was classed as inactive in assay [2] and in assay [3].
As to `CCCCOC(=O)C(C)Oc1ccc(Oc2ccc(C(F)(F)F)cn2)cc1` (stereo unspecified), the Potency entry in assay [1] and in assay [4] was “inactive” throughout. Further, the call in assay [2] and in assay [3] was inactive.
With `Nc1cccc2c(=O)[nH][nH]c(=O)c12`, the Potency in [1] is 5.52 µM (active). For the same compound, the result in assay [2] was inactive. In addition, the Potency entry in assay [4] was “inactive”.
With `CC(O)CN` (stereo unspecified), the compound was classed as inactive in assay [2] and in assay [3]. The Potency entry in assay [4] is “inactive”.
Regarding `O=S(=O)(O)c1cc(Cl)c(Cl)cc1Cl`, in assay [2], the compound was called inactive.
As to `CC(C)(C(=O)O)c1ccc(C(O)CCCN2CCC(C(O)(c3ccccc3)c3ccccc3)CC2)cc1` (stereo unspecified), in [1], the Potency entry was “inactive”. For the same compound, the compound was called inactive in assay [2], in [5] and in [6].
Take `CCCCCC1CCC(=O)O1` (stereo unspecified): the compound was classed as inactive in [2].
Regarding `Cc1c(Nc2ncccc2C(=O)O)cccc1C(F)(F)F`, the compound was classed as inactive in assay [2] and in assay [3].
On to `Clc1nc2ccccc2nc1Cl`, for which the Potency entry in [1] and in assay [4] was “inactive” in each case.
With `CC(CCl)OC(C)CCl` (stereo unspecified), the Potency result in [1] and in [4] was “inactive” in each case. Further, the call in assay [2] and in [3] was inactive.
In the case of `Clc1cc(Cl)c2c(c1)N=C1CCCCCN1C2`, the call in assay [2] and in assay [3] was inactive.
`COc1cc(CNC(=O)CCCC/C=C/C(C)C)ccc1O`: the call in assay [2] and in assay [3] was inactive.
For the compound `CCC(CC)C(=O)O`, the result in assay [2] and in [3] was inactive.
Take `CC(=O)c1cccnc1`: in [2], the compound was classed as inactive.
Take `COc1ccc(/C=C/c2cc(OC)cc(=O)o2)cc1`: the Potency entry in [1] is “inactive”. Also, the call in [2] and in assay [3] was inactive. Moreover, in assay [4], the Potency is 2.79 µM (active).
`O=C(O)c1ccc2c(c1)nc(C(=O)NC1CCN(C3CC3)CC1)n2Cc1cc(-c2ccc(Cl)s2)on1`: the activity change, negative = cytotoxicity in assay [2] is 0.727% [at 19 µM].
Turning to `Cc1ccc(NC(=O)c2ccc(CN3CCN(C)CC3)cc2)cc1Nc1nccc(-c2cccnc2)n1`, in [2], the call was inactive.
For the compound `c1ccc(-c2ccc(-c3ccccc3)cc2)cc1`, the activity change, negative = cytotoxicity in assay [2] is 4.6% [at 19 µM]. Moreover, the activity, negative = inhibition in assay [3] was 100% [at 19 µM]. Also, the Potency in [4] was 0.996 µM (active).
As for `O=C(O)c1cccnc1Nc1cccc(C(F)(F)F)c1`, the Potency entry in assay [1] and in assay [7] was “inactive” in each case. The call in assay [2], in [3], in assay [5], in assay [8], in [9] and in assay [6] was inactive.
Take `C=CC(C)CCC=C(C)C` (stereo unspecified): the Potency result in [1] and in assay [4] was “inactive” each time. Also, in assay [2], the outcome was inactive.
Turning to `CC(C)CCCCCCCOC(=O)c1ccc(C(=O)OCCCCCCCC(C)C)c(C(=O)OCCCCCCCC(C)C)c1`, the outcome in assay [2] was inactive.
Regarding `FC1(F)C(F)(F)C(F)(F)C2(F)C(F)(C1(F)F)C(F)(F)C(F)(F)C1(F)C(F)(F)C(F)(F)C(F)(F)C(F)(F)C12F` (stereo unspecified), in assay [2], the call was inactive.
Consider `NC(=O)c1cc[n+](CC2=C(C(=O)[O-])N3C(=O)[C@@H](NC(=O)Cc4cccs4)[C@H]3SC2)cc1`, for which the Potency result in [1] and in assay [4] was “inactive” in each case. Further, the compound was called inactive in assay [2] and in assay [3].
In the case of `CC(C)Oc1ccccc1O`, the call in assay [2] was inactive.
For the compound `O=C(Nc1ccccc1)c1cc([N+](=O)[O-])ccc1Cl`, the Potency result in assay [1] and in assay [7] was “inactive” each time. The outcome in assay [2], in assay [5], in assay [9] and in assay [6] was inactive.
For the compound `COc1ccnc2c1CCCCC2S(=O)c1nc2ccccc2[nH]1` (stereo unspecified), the compound was called inactive in assay [2] and in assay [3].
As for `CC(=O)CC/C=C(\C)CC/C=C(\C)CC/C=C(\C)CCC=C(C)C`, the Potency result in [1] and in [4] was “inactive” in each case. Moreover, the result in assay [2] and in [3] was inactive.
For `NC(=O)c1ccccc1C(N)=O`, the call in assay [2] was inactive.
Take `NCCOCCOCCN`: the compound was classed as inactive in [2].
On to `CC(C)(C)NCC(O)COc1ccc(NC(=O)NC2CCCCC2)cc1` (stereo unspecified), for which the call in [2] and in assay [3] was inactive.
Regarding `NC(=O)c1ccccc1`, the Potency result in assay [1] and in [4] was “inactive” each time. Further, the call in assay [2], in [5] and in assay [6] was inactive.
Take `CCN(CCCCOC(=O)c1ccc(OC)c(OC)c1)C(C)Cc1ccc(OC)cc1` (stereo unspecified): the compound was called inactive in assay [2] and in [3]. Also, the Potency result in assay [4] was “inactive”.
In the case of `O=C(O)c1cc(C(=O)O)c(C(=O)O)cc1C(=O)O`, the compound was called inactive in assay [2] and in [3].
Take `C=C[Si]1(C)O[Si](C)(C=C)O[Si](C)(C=C)O[Si](C)(C=C)O1` (stereo unspecified): the call in assay [2] and in assay [3] was inactive.
For the compound `SCCOCCOCCS`, the outcome in assay [2] was inactive.
For the compound `O=C(OCCCCCOC(=O)c1ccccc1)c1ccccc1`, the compound was called inactive in assay [2] and in assay [3].
As to `CCC(=O)O[C@]1(C(=O)COC)[C@@H](C)C[C@H]2[C@@H]3CCC4=CC(=O)C=C[C@]4(C)C3(F)[C@@H](O)C[C@@]21C` (stereo partly specified), the Potency result in [1] and in [4] was “inactive” each time. In [2], the outcome was inactive.
With `CC(=O)OCC(=O)[C@@]1(O)CC[C@H]2[C@@H]3CCC4=CC(=O)C=C[C@]4(C)[C@@]3(F)[C@@H](O)C[C@@]21C`, the compound was classed as inactive in assay [2].
`CO[C@@H]1COCC[C@@H]1N[C@@H]1CC[C@@](C(=O)N2CCc3ncc(C(F)(F)F)cc3C2)(C(C)C)C1`: in assay [2], the result was inactive.
Take `CC1(C)CC(=O)CC(C)(C)N1`: in assay [2], the call was inactive.
Turning to `CO[C@@H]1[C@@H](O[C@@H]2O[C@H](C)[C@@H](O[C@H]3C[C@@](C)(O)[C@@H](O)[C@H](C)O3)[C@H](N(C)C)[C@H]2O)[C@@H](CC=O)C[C@@H](C)[C@@H](O[C@@H]2CC[C@H](N(C)C)[C@@H](C)O2)/C=C/C=C/C[C@@H](C)OC(=O)C[C@H]1OC(C)=O`, the call in assay [2] and in assay [3] was inactive. For the same compound, in assay [4], the Potency entry was “inactive”.
Turning to `CC(C)C/C=C(\C=O)c1ccccc1`, the compound was classed as inactive in assay [2] and in assay [3]. Moreover, the Potency result in assay [4] was “inactive”.
For `C[C@]12CCC(=O)C=C1[C@@H]1C[C@@H]1[C@H]1[C@@H]3[C@@H]4C[C@@H]4[C@@]4(CCC(=O)O4)[C@@]3(C)CC[C@@H]12`, the compound was classed as inactive in assay [2]. In [4], the Potency result is “inactive”.
Take `C=CCCC`: the outcome in assay [2] and in [3] was inactive. Further, in assay [4], the Potency result was “inactive”.
